From PubChem BioAssay AID652054 (National Center for Advancing Translational Sciences (NCATS), 2013)
Out of some 360,000 compounds screened, about 9,100 (2.5%) were called active. Another 4% or so got no clear call; they are omitted. For the sample, actives were picked, then their nearest neighbours and some compounds at random. A number with no mark means an inactive call. Cut-off read from the data, not from the text of the source: active = max response below about -50%; inconclusive = no clear call, values can overlap the other calls; inactive = above that.

These compounds were tested against D(3) dopamine receptor (Homo sapiens) (UniProt P35462) (assay: qHTS of D3 Dopamine Receptor Antagonist: qHTS). Conditions: D3R cells, DiscoveRx beta-arrestin luminescence, antagonist mode; hits give low values.
Summary of the method: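 Cells expressing the human receptor were seeded at 1500 cells/well, incubated overnight at 37 degrees C in 5% CO2, then exposed to library compounds with dopamine controls for 90 minutes at 37 degrees C before luminescent detection.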
% is set by controls: 0 for no effect and ±100 for the full control effect.

Sequence of D(3) dopamine receptor (Homo sapiens) (P35462 whole entry, looked up): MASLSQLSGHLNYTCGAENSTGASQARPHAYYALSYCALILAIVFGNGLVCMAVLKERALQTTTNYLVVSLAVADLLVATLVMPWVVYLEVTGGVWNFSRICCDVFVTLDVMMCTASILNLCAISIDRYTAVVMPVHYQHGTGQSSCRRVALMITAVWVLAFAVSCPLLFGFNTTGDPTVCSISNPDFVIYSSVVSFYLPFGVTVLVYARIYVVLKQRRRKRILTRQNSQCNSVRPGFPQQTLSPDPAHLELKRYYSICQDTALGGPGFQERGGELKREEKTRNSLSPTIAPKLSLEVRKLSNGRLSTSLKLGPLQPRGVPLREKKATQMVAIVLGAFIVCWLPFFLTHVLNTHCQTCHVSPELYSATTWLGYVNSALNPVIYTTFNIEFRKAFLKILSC

With C=CS(=O)c1sc(Cl)c(N2CCOCC2)c1[N+](=O)[O-] (configuration not stated) the max response, negative = inhibition was -84.2% (active).
COc1ccc(CCC(C)N2CCc3ccccc3C2)cc1 (configuration not stated) was tested, and the max response, negative = inhibition was -112% (active).
CCOc1ccc(-n2c(O)c(/C=N/Nc3nc(C)cc(C)n3)c3ccccc3c2=O)cc1 was tested, and the max response, negative = inhibition was -56.4% (active).
In the case of Cc1cc(C)n(-c2ccc(Cl)c(C(=O)O)n2)n1, the max response, negative = inhibition was -86.2% (active).
For Cc1ccc(CN2CCN(/N=C/c3ccco3)CC2)c(C)c1, the max response, negative = inhibition was -78.6% (active).
Cc1cccc2c1-c1sc(C(=O)NCCCN3CCc4ccccc4C3)cc1CO2 was tested, and the max response, negative = inhibition was -63.3% (active).
For COc1ccccc1-n1c(C)nc2cc(C(=O)NCc3ccc4c(c3)OCO4)ccc21, the max response, negative = inhibition was -53.5% (active).
With CC(=O)c1cc2c(cc1NC(=O)CN1CCCCCC1)OCO2 the max response, negative = inhibition was -65% (active).
With CC(C)CCNc1nc(N2CCCC2)c2c(c1C#N)CCN(C)C2 the max response, negative = inhibition was -65.7% (active).
With C/C(=N\NC(=O)Cc1ccc(Cl)cc1)c1ccccn1 the max response, negative = inhibition was -93.2% (active).
With Cc1ccc(CN2CCN(c3ccccc3Cl)CC2)o1 the max response, negative = inhibition was -75.6% (active).
In the case of CN(C)C(CNC(=O)c1cccc(S(=O)(=O)N2CCc3ccccc3C2)c1)c1ccccc1 (configuration not stated), the max response, negative = inhibition was -80.6% (active).
For COc1ccc(C(CNC(=O)c2cccc(S(=O)(=O)Nc3ccc(Br)cc3)c2)N(C)C)cc1 (configuration not stated), the max response, negative = inhibition was -53.5% (active).
With COc1ccc(C(CNC(=O)c2cccc(NS(=O)(=O)c3ccc(C)c(F)c3)c2)N2CCCC2)cc1 (configuration not stated) the max response, negative = inhibition was -55.7% (active).
For Clc1ccc(-n2nnnc2-c2cnc(-c3ccccn3)nc2-c2cccs2)cc1, the max response, negative = inhibition was -60.1% (active).
For CCN(CC)CCCSc1nc2ccccc2s1, the max response, negative = inhibition was -73.9% (active).
In the case of COc1ccc(-c2nc(CS(=O)CC(=O)NCc3cccnc3)c(C)o2)cc1OC (configuration not stated), the max response, negative = inhibition was -53.3% (active).
In the case of COc1ccc(CCNC(=O)c2cc3sccc3n2C)cc1OC, the max response, negative = inhibition was -72% (active).

Going from CC1(C(=O)NCc2ccco2)Cc2c(-c3ccc4c(c3)OCO4)ccnc2O1 (configuration not stated) to CC1(C(=O)NCc2ccc(F)c(F)c2)Cc2c(-c3ccc4c(c3)OCO4)ccnc2O1 (configuration not stated), the max response, negative = inhibition rises from 5.33% to 19.2%.

First: CC(=O)NN=C(C)c1ccc(NC(=O)C2CC2)cc1
Second: CCOC(=O)C1(C)CCCN(C(=O)c2ccc(N(C)C)cc2)C1 (configuration not stated)
The max response, negative = inhibition of the first is lower: 3.77% for the first, 3.97% for the second.

Going from COc1ccc(CN2CN(C(C)C)CSC2=S)cc1 to COc1ccc(CN2C(=O)C(CC(=O)NCCN3CCOCC3)CC(C(=O)N(C(C)C)C(C)C)=C2C)cc1 (configuration not stated), the max response, negative = inhibition rises from -12.9% to 10.3%.

Compared with COc1ccc(NC(=O)C(=O)NCC(c2ccco2)N2CCc3ccccc3C2)cc1 (configuration not stated), CC(NC(=O)c1cccc(S(=O)(=O)N2CCc3ccccc3C2)c1)c1ccco1 (configuration not stated) is lower in max response, negative = inhibition: 6.38% for the first, 4.52% for the second.

Going from O=C(OC1CC2CC1[C@H]1CCCCN1C2=O)N1CCOCC1 (some centres not stated) to COC(=O)[C@]12CCCCC=C1N(Cc1ccco1)C(=O)[C@H](CC(=O)NCC1CCCCC1)C2, the max response, negative = inhibition falls from 3.81% to -0.188%.

Going from O=C(C(=O)N1CCC(c2ccccc2)CC1)c1ccccc1 to Cc1cccc(C(=O)C(O)(c2ccccc2)C2CCCCC2=O)c1 (configuration not stated), the max response, negative = inhibition falls from 11.8% to 6.43%.

First: Cc1ccc(-n2c(O)c(C=Nc3ccc(S(=O)(=O)Nc4ncccn4)cc3)c3ccccc3c2=O)cc1C
Second: CCN(CC)CCCN=Cc1c(O)n(-c2ccc(C)cc2)c(=O)c2ccccc12
The max response, negative = inhibition of the first is lower: 1.71% for the first, 9.43% for the second.

First: O=C(Nc1ccc2c(c1)OCCO2)C1c2ccccc2OCC(=O)N1Cc1ccccn1 (configuration not stated)
Second: CCN(CC)CCN(C)C(c1ccnc2ccccc12)c1nnnn1-c1ccc2c(c1)OCCO2 (configuration not stated)
The max response, negative = inhibition of the first is higher: 33.3% for the first, 0% for the second.

First: Cc1cc(C)n(-c2ccc3nncn3n2)n1
Second: Cc1ccc(S(=O)(=O)Nc2nc(C)cc(-n3nc(C)cc3C)n2)cc1
The max response, negative = inhibition of the first is higher: 1.57% for the first, -12.2% for the second.

First: COCCCNC(=O)c1cccc2c(-c3ccc(O)c(OC)c3)coc12
Second: COc1ccc(-c2nc(CS(=O)CC(=O)NCc3ccccc3)c(C)o2)cc1OC (configuration not stated)
The max response, negative = inhibition of the first is higher: 0.229% for the first, -17% for the second.

Compared with CN1OC[C@@H]2CN(S(=O)(=O)c3cccc(C(F)(F)F)c3)[C@H](c3ccc(-c4cc5ccccc5o4)cc3)C[C@@H]21, O=C1[C@H]2[C@@H](c3ccc(C(F)(F)F)cc3)N[C@]3(CCCN(Cc4ccc(Br)cc4)C3=O)[C@H]2C(=O)N1Cc1ccccc1 is higher in max response, negative = inhibition: -12% for the first, 29.8% for the second.

Compared with Cc1ccc(CN2CCN(/N=C/c3cccnc3)CC2)c(C)c1, Cc1ccc(CN2CCN(Cc3cn(C)nc3-c3ccccc3)CC2CCO)o1 (configuration not stated) is higher in max response, negative = inhibition: -15% for the first, 3.14% for the second.

First: Cc1ccc(NC(=O)CCC(=O)N/N=C/c2ccco2)c(C)c1
Second: COc1ccc(CCNC(=O)COC(=O)/C=C/c2cccs2)cc1OC
The max response, negative = inhibition of the first is higher: 16.8% for the first, -11.9% for the second.

Compared with O=C(/C=C/[C@H]1O[C@@H](n2cnc3c(NC(=O)c4ccccc4)ncnc32)[C@H](O)[C@@H]1O)NCc1ccccc1, O=C(Nc1ccc(S(=O)(=O)N2CCc3ccccc3C2)cc1)c1ccccc1 is higher in max response, negative = inhibition: 0% for the first, 19.5% for the second.

Going from CCn1cc(C(=O)NCCCN2CCCCCC2)c(=O)c2cc(S(=O)(=O)N3CCc4ccccc4C3)ccc21 to CN1CCN(CCCNC(=O)c2cc3c(=O)oc4ccccc4c3s2)CC1, the max response, negative = inhibition rises from -2.35% to 0%.

Compared with C[C@@H]1CN([C@@H](C)CO)C(=O)c2cc(Br)cnc2O[C@H]1CN(C)Cc1ccc(-c2ccccc2)cc1, CCc1ccc(-c2nnn(Cc3nc4ccccc4s3)n2)cc1 is lower in max response, negative = inhibition: 24.5% for the first, 12.9% for the second.

Going from COc1ccc([C@H]2N[C@]3(CCCN(CC4CCCCC4)C3=O)[C@H]3C(=O)N(C)C(=O)[C@@H]23)cc1 to CCN1C(=O)[C@H]2[C@@H](c3ccccc3)N[C@]3(CCCN(Cc4ccc(C)cc4)C3=O)[C@H]2C1=O, the max response, negative = inhibition falls from -3.44% to -7.93%.

Compared with COc1cc(OC)c(C(=O)NCc2ccc3c(c2)OCO3)cc1OC, CCOc1c2ccc(C(=O)NCc3ccc4c(c3)OCO4)cc2nn1C is higher in max response, negative = inhibition: -7.32% for the first, 21.7% for the second.

Going from C[C@@H]1CC2=C(C(=O)OC(C)(C)O2)[C@@H](C2CC2)O1 to CC(C)CN1C(=O)CN(S(C)(=O)=O)CC1(C)C(=O)NCc1ccccc1 (configuration not stated), the max response, negative = inhibition falls from 20% to 18.8%.

Going from CC1(C(=O)NCc2ccccc2)CN(S(C)(=O)=O)CC(=O)N1CC(F)(F)F (configuration not stated) to Cc1ccccc1S(=O)(=O)NC(=O)C1(C)CCN1C(=O)Cc1ccc(Cl)cc1Cl (configuration not stated), the max response, negative = inhibition falls from 17.5% to -7.52%.

First: CC(=O)c1cc2c(cc1NC(=O)Cn1nc(-c3ccc(F)cc3)ccc1=O)OCO2
Second: Cn1c(NCc2cccnc2)nc2cc(-c3ccc(F)cc3)sc2c1=O
The max response, negative = inhibition of the first is lower: -11.4% for the first, 0% for the second.

Compared with O=C(CN1CCCCCC1)Nc1ccc(Br)cc1Br, Cn1c(C(=O)NCCCN2CCCCC2)cc2sccc21 is lower in max response, negative = inhibition: -12.8% for the first, -17.4% for the second.

Going from COc1ccc(C(C)(O)c2nc(-c3cc(F)cc(F)c3)cs2)cc1 (configuration not stated) to COc1cc(C(O)c2nc(-c3cccc(C(=O)O)c3)cs2)ccc1F (configuration not stated), the max response, negative = inhibition rises from 2.54% to 5.94%.

First: CCc1nc(NCCO)c(C#N)c2c1CCCC2
Second: CC(C)Cc1nc(N2CCOCC2)c(C#N)c2c1CCC2
The max response, negative = inhibition of the first is lower: -13.6% for the first, 36.7% for the second.

Compared with CC(=NNC(=S)N1CCCCCC1)c1ccccn1, CC1(C(=O)NS(=O)(=O)c2ccc(Cl)cc2)CCN1C(=O)CC1CCCC1 (configuration not stated) is lower in max response, negative = inhibition: 18.7% for the first, -16% for the second.

Going from NC(=O)NC(CC(=O)NNC(=O)c1ccccn1)c1ccc(Cl)cc1 (configuration not stated) to CN(Cc1c(F)cccc1Cl)C(=O)COC(=O)Cn1cnc2ccccc2c1=O, the max response, negative = inhibition rises from -12.6% to 16%.

Going from CCc1nc2ccc(C(=O)N3CCC(O)(Cc4ccccc4)CC3)cn2c1N(C)C(=O)Cc1ccccc1 to CCc1nc2ccc(C(=O)Nc3ccc(OC)c(OC)c3)cn2c1N(C)C(=O)c1cccc(OC)c1, the max response, negative = inhibition falls from -22.4% to -28%.

Compared with Cc1ccc(CN2CCN(Cc3ccc(OCCO)cc3)CC2CCO)o1 (configuration not stated), COc1cccc(-c2nc(CS(=O)CC(=O)NCc3ccc(F)cc3)c(C)o2)c1 (configuration not stated) is lower in max response, negative = inhibition: 4.23% for the first, -12.9% for the second.

Compared with COc1ccc(C(CNC(=O)c2ccc(NS(=O)(=O)c3ccc(F)c(C)c3)cc2)N(C)C)cc1 (configuration not stated), COc1ccccc1C(CNC(=O)c1cccc(S(=O)(=O)Nc2ccc(F)cc2)c1)N(C)C (configuration not stated) is lower in max response, negative = inhibition: -15.4% for the first, -23.9% for the second.

Going from COc1ccc(C(CNC(=O)c2cc(S(=O)(=O)Nc3cccc(C)c3)ccc2C)N2CCCC2)cc1 (configuration not stated) to COc1ccc(C(CNC(=O)c2cccc(S(=O)(=O)Nc3ccccc3Cl)c2)N2CCOCC2)cc1 (configuration not stated), the max response, negative = inhibition rises from -25.7% to 22.5%.

Compared with CC1(C(=O)NCc2ccc3c(c2)OCO3)CCN1C(=O)Cc1cccs1 (configuration not stated), CCOC(=O)[C@]12CCCC=C1N(Cc1cccc3ccccc13)C(=O)[C@H](CC(=O)NCC13CC4CC(CC(C4)C1)C3)C2 is lower in max response, negative = inhibition: 27.8% for the first, -25.2% for the second.

Compared with CCCc1c(C)nc2scc(-c3ccc(Cl)cc3)n2c1=O, N#Cc1ccc(CSc2nnc(-c3ccccn3)n2-c2ccc(Cl)cc2)cc1 is lower in max response, negative = inhibition: 3.72% for the first, -15.7% for the second.

Going from COc1ccc(OC)c(C(O)c2ncc(-c3cccc(C(F)(F)F)c3)[nH]2)c1 (configuration not stated) to FC(F)(F)c1nc(-c2ccccc2)ncc1-c1nnnn1-c1ccccc1, the max response, negative = inhibition rises from -26% to 16.8%.

Compared with CCCNC(=O)c1cc(C2CCCCN2S(=O)(=O)c2cn(C)cn2)on1 (configuration not stated), CCN(CC)CCn1c2c(c(SCC(=O)Nc3nc4ccccc4s3)nc1=O)CCCC2 is lower in max response, negative = inhibition: 0.438% for the first, -4.31% for the second.

CN(C)c1cccc(NC(=O)c2ccc(-c3ccc(F)c(F)c3)c3ccoc23)c1 gave a max response, negative = inhibition of -0.987%.
